Data taken from PubChem BioAssay.
The source made the active and inactive calls.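 Rule for the calls: active = fluorescence ratio normalized to control raised more than 50% in primary screen plus both repeat runs; inactive = the rest.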

Tested on: TRPC4 beta (transient receptor potential cation channel C4), mouse
Assay: TRPC4 cation channel opening, retest – cell-based, Fluo4 calcium, HEK293 TRPC4beta/mu-opioid, duplicates, 10 µM, confirmation (AID 2426)
Settings: Fluo4 calcium fluorescence, at 10 µM

outcome, inactive:
CC(C)C(=O)N1CCN(c2nc(-c3ccccc3)c3c(c2C#N)CCCC3)CC1, CC(=O)n1cc([C@@H]2C=C(C(=O)NCc3ccccc3)O[C@H](OCc3ccc(CO)cc3)C2)c2ccccc21, CCN1CCN(c2nc(N)c([N+](=O)[O-])c(Nc3ccc(C)c(C)c3)n2)CC1, CN1/C(=C\C=[N+](C)c2ccccc2)C(C)(C)c2ccccc21, COc1cc(NC(=O)C(C)Oc2ccccc2)cc(OC)c1 (stereo not drawn), CCCCc1ccc(NC(=O)CSc2nnc(C)c(=O)n2N)cc1, O=C(COc1ccc(Br)cc1Cl)c1ccc[nH]1, Clc1cc(/C=N\NC2=NCCN2)cc(Cl)n1, Cc1cc(OCC(=O)N2CCCC2)cc(C)c1Cl, CCOC(=O)CC(NS(=O)(=O)c1ccc(OC)c(C)c1)c1cccc([N+](=O)[O-])c1 (stereo not drawn), O=C(COc1coc(CN2CCN(c3ccccc3F)CC2)cc1=O)Nc1ccccc1, CN(C)CCCNC(=O)/C=C/c1ccc(OCc2c(F)cccc2Cl)cc1, CC(C)c1cccc(OCCCCN(C)C)c1, CNc1oc(-c2ccccc2Cl)nc1P(=O)(c1ccccc1)c1ccccc1, Cc1ccc(C(=O)C[n+]2cccc3cc(C)ccc32)cc1, CCCN1CCN(C(=S)NCc2ccc(Cl)cc2)CC1, CC(=O)Nc1nc(-c2ccc3c(c2)CCN3C(=O)C2CC2)c(C)s1, COC(=O)c1ccccc1NC(=O)CCC(=O)N1CC(C)Oc2ccc(C)cc21 (stereo not drawn)
